Source: PubChem BioAssay (Tox21)
Inconclusive results are not listed. Calls of active or inactive are those of the source. Calls come from the whole dose curve; as a rule, active = well fitted cell-killing curve with a large enough effect in the repeat runs; inconclusive = weak or mixed curves, or effect the other way; inactive = no such curve, though single readings can be large or run the other way.

Test: Caspase-3/7 induction in CHO-K1 cells by small molecules, qHTS cell viability counter screen (AID 1346979); note: nearly all actives have a fitted effect of over 35% in size
Details: CellTiter-Fluor fluorescence, 17 h; series mostly up to 92.4 µM; activity change, negative = cytotoxicity: at the top concentration
Text: National Center for Advancing Translational Sciences [NCATS]
NIH Chemical Genomics Center [NCGC]
U.S. Environmental Protection Agency [EPA]
National Institutes of Environmental Health Sciences [NIEHS]
National Toxicology Program [NTP]
U.S. Food and Drug Administration [FDA]
Apoptosis is a process of programmed cell death and plays a central role in the development of multicellular organisms. It is a highly regulated process and induces cell death by activating caspases, which are the members of cysteine aspartic acid-specific protease (caspase) family. Caspases involved in apoptosis are classified by their mechanism of action as initiator caspases (caspase-2, -8, -9 and -10) and executioner caspases (caspase-3, -6, and -7). Inhibition of apoptosis results in number of cancers, autoimmune diseases, inflammatory diseases and viral infection. To identify small molecule compounds that induce apoptosis, a homogeneous, luminescent Caspase-Glo 3/7 assay was used. Wild type CHO-K1 cells were used to screen Tox21 libraries for identifying caspase-3/7 activity inducers. Also cytotoxicity of the compounds was tested in parallel by measuring the cell viability using CellTiter-Fluor assay system in the same wells.
Tox21 Assay Protocol Summary:
CHO-K1 cells were dispensed at 1,500 per well in 5uL of culture medium into white solid bottom 1536-well plates (Corning Life Sciences, Corning, NY) using a Multidrop Combi (Thermo Scientific, Waltham, MA) dispenser. The assay plates were incubated at 37 C and 5% CO2 for 5hr, and then 23nL of compounds dissolved in DMSO and positive control were transferred using a Pintool station (Wako, San Diego, CA). The assay plates were incubated at 37C and 5% CO2 for 17hr. For cytotoxicity read, after 16hr incubation at 37C, 1uL CellTiter-Fluor reagent (Promega Corporation, Madison, WI) was added to each well of the assay plates using Flying Reagent Dispenser (FRD, Aurora Discovery, San Diego, CA). After 1hr incubation at 37C and 5% CO2, the fluorescence signal was quantified using a ViewLux plate reader (PerkinElmer, Shelton, CT).
% is set by controls: 0 for no effect and ±100 for the full control effect; potency is the fitted concentration of half-maximal effect.

Row | SMILES | activity change, negative = cytotoxicity | Potency
1 | CCOc1nc(F)cc2nc(S(=O)(=O)Nc3c(Cl)cccc3Cl)nn12 | -12.2% (inactive) | 
2 | CCCCCCCCCCOC(=O)c1ccccc1C(=O)OCCCCCCCCCC | 6.22% (inactive) | 
3 | CC(Cl)Cl | 0.0573% (inactive) | 
4 | O=C1NCN(c2ccccc2)C12CCN(CCCOc1ccc(F)cc1)CC2 |  | 26.6 µM (active)
5 | O=C1C(=O)c2cccc3cccc1c23 |  | 21.7 µM (active)
6 | Brc1ccc(Oc2ccccc2)cc1 |  | inactive
7 | CC(C)(C)C(O)C(Oc1ccc(Cl)cc1)n1cncn1 (stereo not given) | 0.671% (inactive) | 
8 | [O-][Cl+]O | 6.05% (inactive) | 
9 | S=C=NCc1ccccc1 | -3.54% (inactive) | 
10 | OC(c1ccc(Cl)cc1)(c1ccc(Cl)cc1)c1cccnc1 |  | 61.1 µM (active)
11 | NCCCNCCCN | 1.9% (inactive) | 
12 | O=C(CBr)Nc1ccc(Cl)cc1C(=O)c1ccccc1F | 1.24% [at 42.5 µM] (inactive) | 
13 | CCCCCCCCOC(=O)c1ccc(C(=O)OCCCCCCCC)c(C(=O)OCCCCCCCC)c1 | -1.85% (inactive) | 
14 | CCN(C)N=O | 9.23% (inactive) | 
15 | c1ccc(CN2CCNCC2)cc1 | -0.362% [at 240 µM] (inactive) | 
16 | CCOC(=O)CBr | 2.23% (inactive) | 
17 | CC(c1ccc(O)cc1)(c1ccc(O)cc1)c1ccc(O)cc1 |  | 68.6 µM (active)
18 | O=[N+]([O-])C(Br)(CO)CO |  | 61.1 µM (active)
19 | CCCCCCC#N | -2.38% (inactive) | 
20 | CCCC(=O)Cl | 3.12% (inactive) | 

Row | SMILES | activity change, negative = cytotoxicity | Potency
21 | C(=NC1CCCCC1)=NC1CCCCC1 |  | 13.8 µM (active)
22 | CC(C)(CCl)C(=O)Cl | 1.47% (inactive) | 
23 | CC/C(=N\OC/C=C/Cl)C1=C(O)CC(C2CCOCC2)CC1=O (stereo not given) | 11% (inactive) | 
24 | CCOS(C)(=O)=O | -1.34% (inactive) | 
25 | N#Cc1cc(I)c(O)c(I)c1 |  | 68.6 µM (active)
26 | CCCCN(N=O)C(=N)N[N+](=O)[O-] |  | 62.4 µM (active)
27 | O=S(=O)(O)C(F)(F)C(F)(F)C(F)(F)C(F)(F)F |  | 54.5 µM (active)
28 | O=C(NC(=O)c1c(F)cccc1F)Nc1ccc(OC(F)(F)C(F)OC(F)(F)F)c(Cl)c1 (stereo not given) | 5.81% [at 42.5 µM] (inactive) | 
29 | CC(C)(C)c1cc([N+](=O)[O-])cc([N+](=O)[O-])c1O |  | 17.2 µM (active)
30 | N#CCc1ccccc1 | 1.51% (inactive) | 
31 | CC(C)(Cl)[N+](=O)[O-] | 0.271% (inactive) | 
32 | CCCCN=C=O | 3.33% (inactive) | 
33 | CCOC(=O)C(Cl)C(C)=O (stereo not given) | 6.63% (inactive) | 
34 | CCCCCCCCCC(=O)O[C@H]1CC[C@H]2[C@@H]3CCC4=CC(=O)CC[C@@H]4[C@H]3CC[C@]12C | -4.06% [at 42.5 µM] (inactive) | 
35 | COP(=S)(OC)Oc1cc(Cl)c(I)cc1Cl | -2.11% (inactive) | 
36 | Clc1cc(C(Cl)(Cl)Cl)cnc1Cl |  | 61.1 µM (active)
37 | ClCC(Br)CBr (stereo not given) | 9.93% (inactive) | 
38 | Cc1ccc(N)cc1C | 2.1% (inactive) | 
39 | COC(=O)C(Br)CBr (stereo not given) | -3.18% (inactive) | 
40 | ClCCCCBr | 1.96% (inactive) | 
